Compound activity: PubChem BioAssay, National Center for Advancing Translational Sciences (NCATS)
JMJD2E inh: qHTS Assay for Inhibitors of Human Jumonji Domain Containing 2E (JMJD2E). JMJD2E catalytic domain, FDH-coupled NADH fluorescence (FDH is formaldehyde dehydrogenase). AID 2147, 2009. Potency, µM (series often up to 57.1 µM), inactives show top-dose activity change, negative = inhibition, hits mostly inhibitors. 230,000 tested, 1.6% active; active means well fitted inhibition curve with a large enough effect, not every such curve was filed as active; inconclusive means small, poorly fitted or top-dose-only effect, or another doubt; inactive means no such curve, though single readings can be large or run the other way;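 further: 0% = wells with enzyme and -100% = buffer wells without enzyme; nearly all actives have a fitted effect of over 50% in size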
Target sequence (B2RXH2 1-337 limits assumed): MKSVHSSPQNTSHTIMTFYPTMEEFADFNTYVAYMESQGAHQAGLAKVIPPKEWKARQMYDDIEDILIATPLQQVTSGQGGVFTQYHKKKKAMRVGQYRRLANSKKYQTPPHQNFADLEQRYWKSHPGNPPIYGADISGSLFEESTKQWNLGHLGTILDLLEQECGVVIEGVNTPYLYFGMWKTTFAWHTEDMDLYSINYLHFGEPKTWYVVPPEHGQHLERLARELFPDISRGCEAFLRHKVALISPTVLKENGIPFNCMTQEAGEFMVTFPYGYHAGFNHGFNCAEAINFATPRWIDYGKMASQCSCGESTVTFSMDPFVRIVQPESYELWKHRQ
L3MBTL1 block: qHTS Assay for the Inhibitors of L3MBTL1. 230,000 tested, 0.66% active. AlphaScreen L3MBTL1–H3K9me1 peptide binding. AID 485360, 2010. Lethal(3)malignant brain tumor-like protein 1 (Homo sapiens), Q9Y468. Potency, µM (highest dose often 57.1 µM), inactives show top-dose activity, negative = inhibition, usual class: inhibitors; further: nearly all actives have a fitted effect of over 60% in size
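L3MBTL1 50 nM + b-AHA-H3(1-15)K9me1 75 nM, 30 min RT; compound added, 30 min RT; streptavidin donor/Ni-chelate acceptor beads 10 ug/mL each final, 30 min RT dark; AlphaScreen read.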
RECQ1 inh: qHTS Assay for Inhibitors of RecQ-Like Dna Helicase 1 (RECQ1); RECQ1 DNA unwinding, red fluorescence kinetic read; Potency, µM (highest dose often 57.3 µM), without a hit: at the top dose activity, negative = inhibition, actives largely listed as inhibitors; ATP-dependent DNA helicase Q1 (Homo sapiens), P46063; 240,000 tested, 0.54% active;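 further: plate controls were vehicle for no effect and no enzyme for full effect; nearly all actives have a fitted effect of over 30% in size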
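50 nM RECQ1T1 preincubated 15 min with compound in Tris pH 8.0 buffer with MgCl2, DTT, Tween-20 and 2.5 ug/ml poly(dI-dC); started with 200 nM TAMRA/BHQ-2 forked duplex and 2 mM ATP. Unwinding read as fluorescence (525/598 nm), two reads 2 h apart.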
APE1 inh: qHTS Assay for Inhibitors of the Human Apurinic/apyrimidinic Endonuclease 1 (APE1). DNA repair nuclease/redox regulator APEX1 (Homo sapiens), P27695. Potency, µM (highest dose often 65.8 µM), for inactives: at the highest dose activity change, negative = inhibition, actives largely listed as inhibitors. recombinant APE1, TAMRA/BHQ-2 abasic DNA cleavage fluorescence. 350,000 tested, 0.35% active;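 further: plate controls were vehicle for no effect and reference inhibitor for full effect; nearly all actives have a fitted effect of over 55% in size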
Target sequence (P27695 whole entry, looked up): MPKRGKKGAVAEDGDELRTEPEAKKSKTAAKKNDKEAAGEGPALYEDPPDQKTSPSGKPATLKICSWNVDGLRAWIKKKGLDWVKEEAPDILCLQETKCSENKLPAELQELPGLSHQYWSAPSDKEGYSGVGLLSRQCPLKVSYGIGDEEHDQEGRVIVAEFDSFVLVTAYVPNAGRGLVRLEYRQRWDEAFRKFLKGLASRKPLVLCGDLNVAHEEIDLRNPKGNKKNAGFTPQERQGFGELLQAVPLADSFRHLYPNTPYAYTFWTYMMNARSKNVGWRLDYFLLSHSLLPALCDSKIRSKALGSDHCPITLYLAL
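Kinetic fluorescence read (525 ex/598 em nm, three reads 60 s apart) of AP-site incision; signal = third minus first read. Enzyme 0.75 nM, dual-labelled THF duplex 50 nM, compound preincubation 15 min RT.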
BLM inh: qHTS Assay for Inhibitors of Bloom's syndrome helicase (BLM); Potency, µM (series often up to 56.1 µM), for inactives: top-dose activity change, negative = inhibition, hits mostly inhibitors; RecQ-like DNA helicase BLM (Homo sapiens), P54132; 350,000 tested, 0.2% active; recombinant BLM DNA unwinding, fluorescence dequenching;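 further: plate controls were vehicle for no effect and no enzyme for full effect; nearly all actives have a fitted effect of over 35% in size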
* hit, by the source's call; i = inactive; ? = inconclusive; / = not tested or not shown; ! = a repeat was not active; [ ] = dose if it differs, or a comment. The entries come from a sample that favours hits as a whole. Unless noted, the call rests on the fitted dose curve; in most records, active means well fitted curve in the direction sought with a large enough effect; inconclusive means small, poorly fitted or top-dose-only effect, or another doubt; inactive means no such curve, though single readings can be large; an effect the other way counts as inactive or inconclusive. Unless noted, on the % scale 0 is the no-effect control and ±100 the full control effect; potency means the concentration at half of the fitted maximal effect.

SMILES | JMJD2E inh | L3MBTL1 block | RECQ1 inh | APE1 inh | BLM inh
Nc1ccccc1C(=O)/C=C\c1ccc2c(c1)OCO2 | / | / | 4%[11.5 µM] | -7%[12.4 µM] | -5%[12.4 µM]
CC(=O)N1c2ccccc2CC1C(=O)N1CCN(c2cccc(C)c2C)CC1 (centres undefined) | / | / | / | / | -2%
Oc1ccccc1N=Cc1sc2ccccc2c1Cl | 22µM* | -1% | -3% | 4% | -2%
O=C(N/N=C/c1cc([N+](=O)[O-])ccc1O)C1CC1 | 28µM* | 12% | i | -2% | -3%
CCOC(=O)c1c(-c2ccc(Cl)cc2)csc1NC(=O)CNCc1ccco1 | 25µM* | / | -12% | ? | -12%
Cc1cccc(NC(=O)CC(=O)Nc2cccc(C)c2)c1 | / | / | / | -8% | -1%
Fc1ccc(Nc2ccc3ccccc3n2)c(F)c1 | 22µM* | / | -20% | 0% | -3%
O=C(COc1ccc(S(=O)(=O)NC2CCCCC2)cc1)N1CCN(c2ccc(F)cc2)CC1 | -3% | 2% | -21% | 8% | -7%
N#CC(C#N)=C1C=C2C=C(N3CCCCC3)CCC2CC1 (centres undefined) | -29% | -9% | 28µM* | 9% | -21%
COc1cc(OC)cc(C(=O)Oc2c(CN3CCOCC3)cc(Cl)c3cccnc23)c1 | -15% | 25µM* | 13% | 2% | -2%
O=C(O)c1ccc(N2C(=O)/C(=C/C=C/c3ccccc3)SC2=S)cc1 | 6% | -2% | i | 3% | 1%
O=C(Nc1nc(-c2ccccn2)cs1)c1cc(Cl)ccc1[N+](=O)[O-] | ? | 10µM* | -3% | -3% | -10%
CCn1c2ccccc2c2cc(N=C3SC(CC(=O)Nc4ccccc4OC)C(=O)N3C)ccc21 (centres undefined) | 2% | -6% | -1% | -5% | -5%
Cc1cc(C)c(C#N)c(SCC(=O)c2ccccc2)n1 | -3% | 27% | ? | 13% | -2%
CC(C)CCn1c(O)c(N=Nc2ccccn2)c2ccccc21 | -17% | -6% | -4% | 1% | -2%
COc1ccc(/C=N\NC(=O)c2cc(O)c(O)c(O)c2)cc1CN1CCN(c2ccc(F)cc2)CC1 | 4µM* | -26% | -5% | ? | -17%
CCOc1ccccc1/C=C\c1nc(O)c([N+](=O)[O-])c(=O)[nH]1 | / | / | / | 5% | -5%
Nc1ccc(C(=O)O)c(O)c1 | 7.1µM*! | 5% | 9% | 1% | -12%
COc1ccc(OC)c(C2CC(=O)N3CN(c4ccccc4F)CSC3=C2C#N)c1 (centres undefined) | 2.2µM* | / | 14% | ? | 7%
CC1(C)Cc2c(c(-c3ccco3)nc3sc4c(NCCCO)ncnc4c23)CO1 | ? | / | -13% | -4% | -18%
CCN(CC)c1ccc(N=Cc2ccc([N+](=O)[O-])o2)cc1 | 2.8µM* | ? | ? | ? | -6%
CCOC(=O)c1sc(N=NC2=C(O)CCCC2=O)c(C(=O)OCC)c1C | ? | 3.5µM* | -20% | ? | ?
COc1cccc2c(SCC(=O)N/N=C/c3ccc(O)cc3O)cc(C)nc12 | 28µM* | ? | -7% | 4% | -6%
CCc1nc2oc3cc(OC)ccc3c(=O)c2c(=O)n1-c1ccccc1 | 4% | / | -6% | -5% | -2%
O=[N+]([O-])c1cc(/C=N/n2c(-c3ccncc3)n[nH]c2=S)ccc1Cl | ? | -28% | 4.5µM* | -15% | -28%
SMILES | JMJD2E inh | L3MBTL1 block | RECQ1 inh | APE1 inh | BLM inh
CCN(CC)c1ccc(NC2=C(Cl)C(=O)c3ccccc3C2=O)cc1 | 7.1µM* | ? | -2% | -2% | -19%
CN(C)c1cc(=O)n2c(n1)SCCC2 | 0% | 0% | -3% | 17% | 1%
CCCCOc1ccc(C(=O)NCC(=O)NCc2ccncc2)cc1 | / | 6% | / | 14% | /
CC[C@H](C)[C@H](NC(=O)[C@H](CO)NC(=O)[C@@H](NC(=O)[C@H](CO)NC(=O)[C@@H](NC(=O)[C@H](CC(N)=O)NC(=O)[C@H](Cc1ccccc1)NC(=O)[C@H](CO)NC(=O)[C@H](CS)NC(=O)[C@H](CC(N)=O)NC(=O)[C@H](CCCCN)NC(=O)[C@@H](NC(=O)[C@H](CCC(=O)O)NC(=O)CN)[C@@H](C)CC)[C@@H](C)CC)[C@@H](C)O)C(=O)N[C@@H](CCCN=C(N)N)C(=O)O | / | / | -14% | ? | -2%
CN(C)c1ccc(NC2=C([N+](=O)[O-])CS(=O)(=O)C2)cc1 | -26% | / | 20µM* | -8% | -7%
CCOc1ccc(CNc2ccc(N3CCCC3)cc2)cc1 | 16µM* | ? | -6% | 1% | -4%
CSc1nc2ccc(NC(=O)NC(=O)c3c(F)cccc3F)cc2s1 | 8% | 6% | -4% | 2% | 1%
Cc1cc(SCC(=O)N/N=C/c2ccc(O)c(O)c2O)c(C)cc1Br | 10µM* | / | i | ? | -17%
COc1ccc(OC)c(-c2csc(NC(=O)Cc3ccc(F)cc3)n2)c1 | / | / | / | 60% | -15%
CS(=O)(=O)n1nc(-c2ccc(Cl)cc2)nc1N | ? | 4% | -1% | 16% | -5%
N.N.O=C(O)C1(C(=O)O)CCC1.[Pt] | 11µM* | / | -29% | 6.3µM* | 0%
CN=c1nc(-c2ccccc2)n(-c2ccccc2)s1 | 3.2µM* | 2% | i | 5% | /
O=C(Nc1ccc(O)cc1)c1cccc(S(=O)(=O)N2CCOCC2)c1 | / | / | / | / | -1%
CN(C)S(=O)(=O)c1cccc(NC(=S)Nc2cccc3cnccc23)c1 | 28µM* | -17% | i | -5% | 13µM*
CN(CC(=O)Nc1ccc(F)cc1)C(=O)c1cccc(NS(=O)(=O)c2ccccc2)c1 | / | 4% | / | -9% | /
O=C(O)c1cncc(Br)c1 | 8% | 4% | i | 49% | -2%
Cc1sc2ncn(CC(=O)Nc3cccc(C(F)(F)F)c3)c(=O)c2c1S(=O)(=O)N1CCC(C)CC1 | / | / | / | / | 0%
Cc1ccc(NC(=O)CN2C(=O)N/C(=C/c3cc(C)n(-c4ccc(C(=O)O)cc4)c3C)C2=O)cc1 | ? | / | 40µM* | ? | -6%
CC1(C)CC(=O)c2c(oc3cc(O)c(O)cc23)C1 | 13µM* | / | 20µM*! | ? | -11%
COc1cc(C)c2c(c1C=O)Oc1c(c(C)c(O)c3c1C(O)OC3=O)OC2=O (centres undefined) | ? | ? | 14µM* | 13µM* | -2%
COc1ccccc1CCNC(=O)Cn1c(=O)oc2ccccc21 | / | / | / | -43% | -4%
COC(=O)C1C2C=CC3(CN(c4ccc(Cl)c(F)c4)C(=O)C13)O2 (centres undefined) | 0% | 4% | i | 19% | 3%
Cc1cccc(-n2c(=O)c(C#N)cc3c(=O)n4ccccc4nc32)c1 | ? | / | 4% | 5% | -11%
COc1ccc(S(=O)(=O)Oc2c(OC)cc(C(=S)N3CCOCC3)cc2OC)cc1 | / | -3% | / | 7% | -5%
